Rango dissoc inh: qHTS Assay for Inhibitors of RanGTP induced Rango (Ran-regulated importin-beta cargo) - Importin beta complex dissociation; Snurportin-1 (Homo sapiens) + GTP-binding nuclear protein Ran (Homo sapiens) + Importin …; Biochemical FRET Rango-importin beta, RanGTP-induced dissociation; Potency, µM (titrated, usually from 46.1 µM), for inactives: at the top dose activity change, negative = inhibition; 340,000 compounds, 0.071% hits; AID 540253, 2011; calls by dose curve; also: % of control where 0% means no effect; nearly all actives have a fitted effect of over 45% in size
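FRET read at 45 min, room temperature: inhibitors block the CFP/YFP signal rise when RanGTP (0.6 uM Ran, 2 mM GTP, 0.2 uM RCC1) frees Rango (0.1 uM) from importin beta (0.25 uM). Pre-read after 5 min compound exposure flags interference.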
Rango complex inh: qHTS Assay for Inhibitors of Rango (Ran-regulated importin-beta cargo) - Importin beta complex formation; Importin subunit beta-1 (Homo sapiens), Q14974; Rango CFP/YFP FRET sensor + importin beta, 45 min; Potency, µM (titrated, usually from 92.2 µM), for inactives: at the highest dose inhibition of complex formation; 340,000 compounds, 0.031% hits; calls by dose curve;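 also: 0% = DMSO wells and 100% = buffer wells lacking importin beta; nearly all actives have a fitted effect of over 15% in size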
Target sequence (Q14974 whole entry, looked up): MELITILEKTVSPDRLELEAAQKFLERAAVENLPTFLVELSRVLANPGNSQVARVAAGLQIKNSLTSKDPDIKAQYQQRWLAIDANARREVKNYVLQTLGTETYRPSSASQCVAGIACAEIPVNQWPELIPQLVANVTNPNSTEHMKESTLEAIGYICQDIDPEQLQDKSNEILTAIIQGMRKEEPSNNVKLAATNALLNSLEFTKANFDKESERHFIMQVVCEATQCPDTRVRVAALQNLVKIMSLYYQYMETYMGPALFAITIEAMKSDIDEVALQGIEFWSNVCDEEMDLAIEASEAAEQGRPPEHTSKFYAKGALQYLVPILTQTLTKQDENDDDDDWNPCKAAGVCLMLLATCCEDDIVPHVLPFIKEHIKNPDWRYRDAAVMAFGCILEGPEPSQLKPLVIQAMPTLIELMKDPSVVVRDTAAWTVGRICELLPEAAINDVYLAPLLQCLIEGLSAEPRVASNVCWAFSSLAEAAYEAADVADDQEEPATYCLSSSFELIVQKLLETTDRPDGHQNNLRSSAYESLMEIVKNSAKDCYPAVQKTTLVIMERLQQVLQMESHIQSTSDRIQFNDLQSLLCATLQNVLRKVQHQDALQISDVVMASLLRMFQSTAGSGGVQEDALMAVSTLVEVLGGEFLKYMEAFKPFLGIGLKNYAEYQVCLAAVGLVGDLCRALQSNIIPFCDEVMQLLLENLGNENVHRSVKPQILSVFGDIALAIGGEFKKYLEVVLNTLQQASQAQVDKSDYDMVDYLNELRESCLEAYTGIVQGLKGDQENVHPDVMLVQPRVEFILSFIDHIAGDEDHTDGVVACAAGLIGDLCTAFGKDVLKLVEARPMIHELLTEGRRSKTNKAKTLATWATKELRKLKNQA
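FRET biosensor (snurportin 1 IBB flanked by EYFP and cerulean), 50 nM, with compound 5 min, then 0.125 microM importin beta in PBS, 1 mM DTT, 0.02% Tween-20, 0.1% BSA. CFP/YFP ratio read after 45 min at room temperature; pre-read flags interference.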
Nrf2 activator: qHTS of Nrf2 Activators | AREc32 ARE-luciferase reporter (MCF7-derived line), luminescence, 24 h | Potency, µM (series often up to 46.1 µM), for the others: top-dose activation, actives largely listed as activators | 410,000 compounds, 0.31% hits | AID 624171, 2012; also: % of control where 0% means no effect; nearly all actives have a fitted effect of over 65% in size
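AREc32_Fluc, 1000 cells/well, OPTI-MEM + 5% FBS, o/n 37 deg C 5% CO2; 23 nL cpd by pin tool, 24 hr; Steady-Glo 30 min RT, luminescence.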
Nrf2 inh: Nrf2 qHTS screen for inhibitors. A549 ARE-Fluc reporter, luciferase luminescence, 18-24 h. Potency, µM (titrated, usually from 46 µM), for inactives: at the highest dose activity change, negative = inhibition, hits mostly inhibitors. 360,000 compounds, 2.1% hits; also: % is scaled to controls: 0 for no effect and ±100 for the full control effect; nearly all actives have a fitted effect of over 60% in size
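Quantitative HTS in A549 cells stably bearing an antioxidant response element-firefly luciferase construct. Inhibition of Nrf2-driven transcription was scored by luminescence after 18-24 h of compound exposure at 37 °C.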
A549 viability: Nrf2 qHTS screen for inhibitors: counterscreen for cytotoxicity | A549 ARE-Fluc cells, CellTiter-Fluor viability, 18-24 h | Potency, µM (series often up to 46 µM), without a hit: at the top dose activity change, negative = cytotoxicity, most hits filed as inhibitors | 390,000 compounds, 0.16% hits; also: % is scaled to controls: 0 for no effect and ±100 for the full control effect
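A549 ARE_Fluc cells in 5% FBS OPTI-MEM were exposed to compounds in concentration-response for 18-24 h at 37 deg C. Viability was read by CellTiter-Fluor fluorescence (Ex 405/Em 525) after 30 min, before the luciferase read.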
Active calls of the source: *; ? = inconclusive; · = not tested or not shown; [ ] = another dose, or the depositor's remark. Sampled rows, rich in hits. Any-hit rate of the full collection: about 2.3%. Unless noted, calls follow the shape of the dose curve; as a rule, active = well fitted curve in the direction sought with a large enough effect; inconclusive = small, poorly fitted or top-dose-only effect, or another doubt; inactive = no such curve, though single readings can be large; an effect the other way counts as inactive or inconclusive. Potency is read from the fitted curve at half-maximal effect.

SMILES	Rango dissoc inh	Rango complex inh	Nrf2 activator	Nrf2 inh	A549 viability
COc1ccc(NC(=O)N2CCc3c([nH]c4ccc(OC)cc34)C2c2ccc(OC)cc2)cc1 (centres undefined)	·	·	3.5%	133.2%	-1.6%
COc1cc(/C=C/C(=O)c2ccc(NS(=O)(=O)c3ccc(C)cc3)cc2)cc(OC)c1O	?	?	?	23.1µM*	?
COc1ccccc1N1CCN(CCN2C(=O)C3CCCCN3C2=O)CC1 (centres undefined)	-7.6%	-1.7%	0.1%	5.6%	0.2%
COc1ccc(CN2C[C@@H](CO)O[C@@H](n3cnc4c(NC5CCC5)ncnc43)C2)cc1	·	·	0.0%	·	·
CC1(C)CC(=O)C=C(C(=O)N2CCCC(C(=O)c3cccc(C(F)(F)F)c3)C2)O1 (centres undefined)	2.7%	1.9%	1.4%	9.2µM*	?
O=C(Nc1nc2c(Cl)cccc2s1)c1ccc(Br)o1	-12.3%	2.1%	?	10.2%	3.5%[1.84 µM]
FC(F)(F)c1cnc(NNC(=S)Nc2ccc(Cl)cc2)c(Cl)c1	3.2%	-1.0%	10.3%	11.6µM*	?
CCc1cccc(NC(=O)c2cn3c4c(ccc(Cl)c4c2=O)OC(C)C3)c1 (centres undefined)	·	·	0.6%	27.8%	9.6%
CCC(C)c1ccc(S(=O)(=O)N2CCN(C(=O)c3ccc(Cl)c(S(=O)(=O)N4CCOCC4)c3)CC2)cc1 (centres undefined)	-7.5%	-2.6%	0.6%	10.3µM*	-10.4%
Cc1ccc(NC(=O)CN2C(=O)S/C(=C\c3cc(C)n(C)c3C)C2=O)cc1	?	?	-0.2%	-11.2%	-3.1%
CCc1ccc(-c2cc(C(=O)Nn3cnnc3)c3ccccc3n2)cc1	-0.2%	8.8%	-1.9%	9.2µM*	1.9%
COc1ccc(C(C)=O)cc1CSc1nnc(Nc2ccccc2)s1	8.5%	-1.7%	3.8%	23.1µM*	-24.3%
COCCNC(=S)N(C)[C@H]1C[C@H]2c3cc(-c4ccccc4)ccc3CCN2C(=O)[C@H]1[C@H](C)O	·	·	3.0%	·	·
CC(C)Cc1nnc(NC(=O)CN2C(=O)NC3(CC(C)CC(C)(C)C3)C2=O)s1 (centres undefined)	-2.6%	?	0.1%	8.0%	-3.4%
CSCCC(NS(=O)(=O)c1ccccc1F)C(=O)NCc1ccncc1 (centres undefined)	13.8%	4.8%	-0.1%	7.3%	2.7%
CNc1ccc(Br)cc(C(=O)/C=C/c2cccc(Cl)c2Cl)c1=O	?	?	7.94µM*	0.0%	-1.2%
CN(c1cccc(Cl)c1)S(=O)(=O)c1cccc(C(=O)Nc2nc3ccccc3[nH]2)c1	20.8%	0.2%	0.0%	?	-27.3%
Cc1cc(C)n(Cc2cc(C(=O)O)c3ccccc3n2)n1	10.9%	1.6%	0.0%	20.7%	2.1%
Cc1ccc2nc(NC(=O)C3CCN(S(=O)(=O)c4cc([N+](=O)[O-])ccc4Cl)CC3)sc2c1	-9.4%	1.0%	9.0%	?	?
Cc1cc2c(s1)c1cnn(Cc3cc(OC(F)(F)F)ccc3F)c(=O)c1n2C	·	·	·	-2.9%	0.5%
O=C(NNC1=Nc2ccccc2SC1)c1ccc(Cl)cc1	-6.3%	-0.8%	-0.7%	10.3µM*	?
CCOc1ccc(C(=O)Nc2ccc(-c3nnc4n3CCCCC4)cc2)cc1OCC	·	·	-0.5%	-18.6%	6.4%
COC(=O)c1c(NC(=O)/C=C/C(=O)O)sc(Cc2ccccc2)c1C	-8.1%	-2.9%	22.4µM*	-20.9%	-12.0%
O=C(O)c1ccc2c3c(ncnc13)-c1ccccc1C2=O	0.0%	0.4%	12.9%	2.59µM*	3.26µM*
Cc1nc(SCC(=O)c2cc3ccccc3oc2=O)c(C#N)c(-c2ccccc2)c1C(=O)Nc1ccccc1	-10.3%	?	0.2%	23.1µM*	-12.5%
SMILES	Rango dissoc inh	Rango complex inh	Nrf2 activator	Nrf2 inh	A549 viability
Nc1nc(SCc2ccccc2Cl)nc2nc3c(cc12)CCCC3	-7.8%	-0.3%	-0.6%	-20.5%	2.6%
O=C(O)c1ccc(CNC(=O)C23CC4CC(CC(C4)C2)C3)cc1	15.0%	-4.1%	-0.2%	-2.5%	-0.5%
CN(Cc1ccccc1)S(=O)(=O)c1ccc2[nH]c3c(c2c1)CCCCC3	·	·	3.3%	16.4µM*	2.2%
COc1ccc(/C=C/C(=O)c2ccc3c4c(cccc24)CC3)cc1OC	-17.7%	?	0.5%[9.22 µM]	18.4µM*	-2.5%
Cn1nnnc1Sc1ncnc2scc(-c3cccc(Br)c3)c12	4.9%	-1.2%	12.4%	23.1µM*	-26.0%
COc1ccc(-c2cnc(OC(C)(C)C)nc2OC(C)(C)C)cc1OC	7.9%	0.4%	-0.2%	23.1µM*	?
O=S(=O)(c1ccc2c(c1)OCCO2)N1CCN(S(=O)(=O)c2ccc(Br)cc2F)CC1	·	·	·	-3.7%	-6.3%
CC1CCC(NC(=O)c2ccc(CSc3nc4ccncc4n3Cc3ccc(F)cc3)cc2)CC1 (centres undefined)	·	·	0.6%	?	-18.6%
COc1cc(/C=C/C(=O)c2ccc(O)cc2)ccc1OCC#N	10.2%	4.2%	?	25.9µM*	?
COc1ccc(CCN(Cc2cc3cc(C)cc(C)c3nc2Cl)C(=O)C2CC2)cc1	1.4%	3.5%	-0.6%	16.4µM*	-21.2%
CCS(=O)(=O)c1ncc(Cl)c(C(=O)N(Cc2ccccc2)Cc2ccco2)n1	·	·	?	23.1µM*	16.4µM*
COc1ccc(Nc2nc(-c3sc(C)nc3C)cs2)cc1	0.3%	-3.0%	10.8%	-16.1%	-10.0%
O=C(c1ccco1)N(Cc1ccc(Cl)cc1)C1CCS(=O)(=O)C1 (centres undefined)	10.0%	1.5%	1.3%	25.9µM*	-1.3%
COc1ccc(-c2cc(C)no2)cc1S(=O)(=O)Nc1cccc(C)c1	-5.8%	0.1%	-0.2%	23.1µM*	-22.9%
COc1ccccc1N1CCN(Cc2ccco2)CC1	15.5%	-1.6%	-0.2%	0.1%	-4.1%
C=C(C(=O)c1ccccc1)C(CC(=O)c1ccccc1)c1ccccc1 (centres undefined)	6.7%	-1.3%	4.1%	23.1µM*	?
OCCN1CCN(c2ncnc3sc4c(c23)CCCC4)CC1	-1.2%	?	0.1%	0.0%	0.0%
O=C(CSc1nnc(-c2ccc(Br)cc2)n1C1CCCCC1)N1CCCC1	-3.8%	-0.4%	0.0%	9.0%	-10.2%
COc1cc(/C=N/N=C2\CC3CCC2(C)C3(C)C)ccc1O (centres undefined)	1.3%	0.6%	-0.6%	-13.2%	-16.0%
O=C(CCl)N(C1CCCC1)C1CCS(=O)(=O)C1 (centres undefined)	0.3%	3.9%	28.9%	20.6µM*	-9.1%

Screens as filed in PubChem BioAssay.
